40 compounds from PubChem BioAssay (Tox21) can be followed below.

Each structure is given as a SMILES string. Records with an inconclusive call do not appear. Calls of active or inactive are those of the source. Calls come from the whole dose curve; as a rule, active = well fitted cell-killing curve with a large enough effect in the repeat runs; inconclusive = weak or mixed curves, or effect the other way; inactive = flat fitted curve, though single readings scatter.
% is set by controls: 0 for no effect and ±100 for the full control effect; potency is the fitted concentration of half-maximal effect.

This experiment in a line: qHTS assay to identify small molecule agonists of the androgen receptor (AR) signaling pathway in the presence of an antagonist - cell viability counter screen (AID 1259379). Note: nearly all actives have a fitted effect of over 25% in size. The conditions noted are these: MDA-kb2 viability, CellTiter-Fluor, 16 h; series mostly up to 92.4 µM; activity change, negative = cytotoxicity: at the top concentration. An excerpt:
National Center for Advancing Translational Sciences [NCATS]
NIH Chemical Genomics Center [NCGC]
U.S. Environmental Protection Agency [EPA]
National Institutes of Environmental Health Sciences [NIEHS]
National Toxicology Program [NTP]
U.S. Food and Drug Administration [FDA]
Androgen receptor (AR) is an important member of nuclear receptor family. Its signaling plays a critical role in AR-dependent prostate cancer and other androgen related diseases. Considerable attention has been given in the past decades to develop methods to study and screen for the environmental chemicals that have the potential to interfere with metabolic homeostasis, reproduction, developmental and behavioral functions. Therefore AR binding assay for screening against androgen agonists and antagonists can be used to identify potential endocrine disruptors.
MDA-kb2 cells (from ATCC, deposited by Wilson et al.) are human breast carcinoma cells that were stably transfected with a luciferase reporter gene under control of the MMTV promoter that contains response elements for both androgen receptor (AR) and glucocorticoid receptor (GR). This particular screening for measuring luciferase reporter gene activity using MDA-kb2 cells against Tox21 10K library compounds is a confirmation study on agonist mode screening in the presence of AR-antagonist compound (Nilutamide) at 3.0uM final concentration. The cytotoxicity of the compounds was tested in parallel by measuring the cell viability using CellTiter-Fluor assay system (Promega, Madison, WI) in the same wells.
Tox21 Assay Protocol Summary:
MDA-kb2 cells (cells cultured without CO2) were dispensed at 3,000 cells/well in 4uL of culture medium into white wall/solid-bottom 1536-well plates (Corning Life Sciences, Corning, NY) using a Multidrop Combi (Thermo Fisher Scientific Inc., Waltham, MA) dispenser. The assay plates were incubated at 37C and 0% CO2 for 5hr. One uL of 3.0uM (final concentration) Nilutamide or assay buffer was added using two separate tips of Flying Reagent Dispenser (FRD, Aurora Discovery, San Diego, CA). Then 23nL of compounds dissolved in DMSO at 15 concentrations and positive controls were transferred to the assay plates using a Pintool station (Wako, San Diego, CA). The assay plates were incubated at 37C and 0% CO2 for 16 hr. After 15hr incubation at 37C, 1uL/well CellTiter-Fluor reagent (Promega Corporation) was added to each well of the assay plates using FRD. After 1hr incubation at 37C and 0% CO2, the fluorescence signal was measured using a ViewLux plate reader (PerkinElmer, Shelton, CT).
With `CCOC(=O)Cn1c(=O)sc2cccc(Cl)c21`, the “activity change, negative = cytotoxicity” value is -0.937% (inactive).

Consider `NS(=O)(=O)c1cc2c(cc1Cl)NC(CSCc1ccccc1)=NS2(=O)=O`, for which the “activity change, negative = cytotoxicity” value was 0.387% [at 42.5 µM] (inactive).

Take `CCCCCCCCCCCCI`: the “activity change, negative = cytotoxicity” value is 0.902% (inactive).

For `CCOC(=O)[C@H](CCc1ccccc1)N[C@@H](C)C(=O)N1CCC[C@H]1C(=O)O`, the “activity change, negative = cytotoxicity” value is 9.23% [at 42.5 µM] (inactive).

As for `C=C(C)C(=O)NCCCN(C)C`, the “activity change, negative = cytotoxicity” value was -0.811% (inactive).

On to `CC(C)=CCC/C(C)=C/C(=O)O`, for which the “activity change, negative = cytotoxicity” value was 1.32% (inactive).

On to `O=C(O)C1CCC1`, for which the “activity change, negative = cytotoxicity” value was 0.808% [at 42.5 µM] (inactive).

Take `OC[C@H]1O[C@@H]2O[C@H]3[C@H](O)[C@@H](O)[C@@H](O[C@H]4[C@H](O)[C@@H](O)[C@@H](O[C@H]5[C@H](O)[C@@H](O)[C@@H](O[C@H]6[C@H](O)[C@@H](O)[C@@H](O[C@H]7[C@H](O)[C@@H](O)[C@@H](O[C@H]8[C@H](O)[C@@H](O)[C@@H](O[C@H]9[C@H](O)[C@@H](O)[C@@H](O[C@H]1[C@H](O)[C@H]2O)O[C@@H]9CO)O[C@@H]8CO)O[C@@H]7CO)O[C@@H]6CO)O[C@@H]5CO)O[C@@H]4CO)O[C@@H]3CO`: the “activity change, negative = cytotoxicity” value is -2% [at 42.5 µM] (inactive).

Regarding `C=CCOc1nc(OCC=C)nc(OCC=C)n1`, the “activity change, negative = cytotoxicity” value was -0.0975% (inactive).

For `CN(C)C(=O)C(CCN1CCC(O)(c2ccc(Cl)cc2)CC1)(c1ccccc1)c1ccccc1`, the Potency was 29.8 µM (active).

As to `CC(C)(C)OC(=O)N1C[C@@H](F)C[C@H]1C(=O)O`, the “activity change, negative = cytotoxicity” value was -6.44% (inactive).

Turning to `CC/C=C\C#N`, the “activity change, negative = cytotoxicity” value was 4.77% (inactive).

Turning to `CCCOCC(C)OCC(C)O` (stereo not given), the “activity change, negative = cytotoxicity” value was -1.81% (inactive).

For the compound `O=C(O)c1ccc[n+]([O-])c1`, the “activity change, negative = cytotoxicity” value was 6.08% [at 42.5 µM] (inactive).

As for `C1=C\CC/C=C\CC/C=C\CC/1`, the “activity change, negative = cytotoxicity” value was -1.43% (inactive).

Regarding `CC(C)(C)N(CCO)CCO`, the “activity change, negative = cytotoxicity” value was 2.23% (inactive).

In the case of `OCc1ccccn1`, the “activity change, negative = cytotoxicity” value was -11.9% [at 42.5 µM] (inactive).

Turning to `CCCCCCC(CCCCCCCCCCC(=O)OCC(COC(C)=O)OC(C)=O)OC(C)=O` (stereo not given), the “activity change, negative = cytotoxicity” value is 0.329% [at 42.5 µM] (inactive).

Consider `CC(=O)O[C@H](CC(=O)[O-])C[N+](C)(C)C`, for which the “activity change, negative = cytotoxicity” value was 0.392% (inactive).

As to `CCCCN(CCO)CCO`, the “activity change, negative = cytotoxicity” value was 0.414% (inactive).

Consider `N#CCc1ccccc1[N+](=O)[O-]`, for which the “activity change, negative = cytotoxicity” value is -0.832% (inactive).

In the case of `Cc1c(F)cc2c(=O)c(C(=O)O)cn3c2c1CCC3C` (stereo not given), the “activity change, negative = cytotoxicity” value was 1.58% [at 42.5 µM] (inactive).

Consider `CCN1CCCC(OC(=O)C(c2ccccc2)c2ccccc2)C1` (stereo not given), for which the “activity change, negative = cytotoxicity” value is -1.47% [at 42.5 µM] (inactive).

Regarding `C#CC(O)C(CC)CCCC` (stereo not given), the “activity change, negative = cytotoxicity” value was 1.26% (inactive).

Take `NCCNC(=O)c1ccc(Cl)cn1`: the “activity change, negative = cytotoxicity” value was 0.118% [at 42.5 µM] (inactive).

For `CC1(C)OC(=O)Nc2ccc(Br)cc21`, the “activity change, negative = cytotoxicity” value was -2.85% [at 42.5 µM] (inactive).

With `COc1ccc2cc(C=O)ccc2c1`, the “activity change, negative = cytotoxicity” value was 2.15% [at 42.5 µM] (inactive).

On to `CN(C)CCOC(c1ccc(Cl)cc1)c1ccccn1` (stereo not given), for which the “activity change, negative = cytotoxicity” value was -3.75% [at 42.5 µM] (inactive).

`CC(=O)CCc1ccc(O)cc1`: the “activity change, negative = cytotoxicity” value is -2.28% (inactive).

With `COc1cc(CCC(C)=O)ccc1O`, the “activity change, negative = cytotoxicity” value is -2.3% (inactive).

As to `CCCc1ccc(N)cc1`, the “activity change, negative = cytotoxicity” value is 1.86% (inactive).

On to `COC(C(=O)O)c1ccccc1` (stereo not given), for which the “activity change, negative = cytotoxicity” value was 0.663% (inactive).

Consider `C1C2OC2C2C1C1CC2C2OC12` (stereo not given), for which the “activity change, negative = cytotoxicity” value was 1.31% (inactive).

Consider `CC(C)N1C(=O)c2ccccc2C1=O`, for which the “activity change, negative = cytotoxicity” value was 0.285% (inactive).

With `[O-][N+](=Nc1ccccc1)c1ccccc1`, the “activity change, negative = cytotoxicity” value was -1.7% (inactive).

`CC(C)(C)C(=O)/C=C/c1ccc(Cl)cc1`: the “activity change, negative = cytotoxicity” value was -4.01% (inactive).

In the case of `CC(C)c1ccc2oc3nc(N)c(C(=O)O)cc3c(=O)c2c1`, the “activity change, negative = cytotoxicity” value is -4.43% [at 42.5 µM] (inactive).

In the case of `CCCCCCCCN(C)CCCCCCCC`, the “activity change, negative = cytotoxicity” value was -0.731% (inactive).

For the compound `Cc1ccccc1Br`, the “activity change, negative = cytotoxicity” value is 0.333% (inactive).

Consider `OCCCCCCO`, for which the “activity change, negative = cytotoxicity” value was -0.369% (inactive).
